Compound activity deposited in PubChem BioAssay by National Center for Advancing Translational Sciences (NCATS).
Sfp inh: inhibitors of Bacillus subtilis Sfp phosphopantetheinyl transferase | Q9F4F7 | Biochemical Sfp PPTase activity, qHTS | Potency, µM, for inactives: largest response in the series, negative = inhibition, hits mostly inhibitors | 310,000 compounds, 3.5% hits | AID 1490;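 further: the enzyme is Sfp with the accession as filed and its product quenches rhodamine fluorescence; 0% = enzyme reaction without inhibitor and -100% = no enzyme wells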
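Buffer: 50 mM Hepes-Na pH 7.6, 10 mM MgCl2, 0.01% Nonidet P-40, 0.01% BSA. Enzyme 15 nM, pre-exposed to compound 15 min; substrates then added and fluorescence change tracked over 30 min.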
HP1b binding inh: blocks HP1-beta chromodomain binding to methylated histone tails; AlphaScreen HP1-beta / biotin-H3K9me3 peptide binding; Potency, µM (series often up to 114 µM), for the others: at the top dose activity change, negative = inhibition, hits mostly inhibitors; 390,000 compounds, 0.56% hits; AID 540317; further: nearly all actives have a fitted effect of over 70% in size
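HP1-beta protein (50 nM final) preincubated 30 min at room temperature with biotinylated H3(1-18)K9me3 peptide (50 nM) in PBS pH 7.4, 0.01% Tween-20, then compound added for 30 min. AlphaScreen streptavidin donor/nickel chelate acceptor beads (10 ug/mL final), 30 min dark, luminescence read.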
L3MBTL1 inh: inhibitors of human L3MBTL1; Q9Y468; AlphaScreen L3MBTL1–H3K9me1 peptide binding; Potency, µM (top dose mostly 57.1 µM), inactives show at the highest dose activity, negative = inhibition, most hits filed as inhibitors; 230,000 compounds, 0.66% hits; AID 485360; further: on the % scale 0 is the no-effect control and ±100 the full control effect; nearly all actives have a fitted effect of over 60% in size
Target sequence (Q9Y468 whole entry, looked up): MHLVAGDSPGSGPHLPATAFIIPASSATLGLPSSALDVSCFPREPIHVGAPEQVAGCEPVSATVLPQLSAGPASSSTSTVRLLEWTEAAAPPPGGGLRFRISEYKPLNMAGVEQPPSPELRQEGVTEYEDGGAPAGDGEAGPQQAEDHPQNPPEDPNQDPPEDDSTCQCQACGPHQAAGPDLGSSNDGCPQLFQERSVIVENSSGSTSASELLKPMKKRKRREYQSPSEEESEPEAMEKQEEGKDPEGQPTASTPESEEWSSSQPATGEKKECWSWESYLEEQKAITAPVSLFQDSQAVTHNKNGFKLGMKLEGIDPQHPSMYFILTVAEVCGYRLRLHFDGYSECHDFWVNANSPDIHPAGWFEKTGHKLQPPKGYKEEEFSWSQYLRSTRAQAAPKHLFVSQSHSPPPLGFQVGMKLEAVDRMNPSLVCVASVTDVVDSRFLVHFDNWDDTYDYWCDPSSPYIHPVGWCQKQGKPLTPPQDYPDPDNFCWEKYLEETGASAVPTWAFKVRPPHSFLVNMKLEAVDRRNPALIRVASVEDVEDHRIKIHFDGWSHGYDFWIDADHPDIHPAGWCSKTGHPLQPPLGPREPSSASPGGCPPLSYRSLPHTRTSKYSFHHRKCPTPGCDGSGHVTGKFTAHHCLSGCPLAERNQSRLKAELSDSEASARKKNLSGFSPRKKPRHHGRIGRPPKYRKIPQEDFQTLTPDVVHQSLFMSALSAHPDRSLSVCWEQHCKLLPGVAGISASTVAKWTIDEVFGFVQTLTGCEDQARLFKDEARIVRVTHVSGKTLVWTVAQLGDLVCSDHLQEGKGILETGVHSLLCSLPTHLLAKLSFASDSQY
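Read-out is AlphaScreen signal from streptavidin donor and nickel chelate acceptor beads (10 ug/mL final each) bridging L3MBTL1 (50 nM) and biotinylated K9-monomethylated H3(1-15) peptide (75 nM), after 30 min compound exposure at room temperature.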
G9a inh: inhibitors of human histone lysine methyltransferase G9a. 350,000 compounds, 8.8% hits. Potency, µM (series often up to 102 µM), for the others: at the top dose activity, negative = inhibition, actives largely listed as inhibitors. G9a H3K9 monomethylation, AlphaScreen, 2 h. AID 504332; further: on the % scale 0 is the no-effect control and ±100 the full control effect; nearly all actives have a fitted effect of over 75% in size
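Readings reflect AlphaScreen signal from monomethyl-H3K9 antibody detection. HMT at 20 nM; substrate b-H3K9 500 nM; cofactor SAM 20 uM; 2 h RT reaction; compounds tested as titrations in qHTS with 15 min preincubation.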
JMJD2A Tudor: inhibitors of human JMJD2A Tudor domain. O75164. AlphaScreen JMJD2A-Tudor / H3K4me3 peptide binding. Potency, µM (series often up to 114 µM), for the others: top-dose activity change, negative = inhibition, actives largely listed as inhibitors. 390,000 compounds, 4.4% hits; further: on the % scale 0 is the no-effect control and ±100 the full control effect; nearly all actives have a fitted effect of over 50% in size
BAZ2B block: inhibitors of human BAZ2B bromodomain. Q9UIF8. AlphaScreen BAZ2B-H3K14Ac peptide displacement. Potency, µM (series often up to 114 µM), for inactives: at the highest dose activity change, negative = inhibition, actives largely listed as inhibitors. 360,000 compounds, 4.4% hits; further: on the % scale 0 is the no-effect control and ±100 the full control effect; nearly all actives have a fitted effect of over 60% in size
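Protein-peptide AlphaScreen: BAZ2B 50 nM, b-H3K14Ac 50 nM, 1x PBS pH 7.4 + 0.01% Tween-20. Preincubation 30 min RT; cpd 30 min RT (top 110 uM); beads 20 min RT, light-protected.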
An asterisk follows results filed as active; ? = inconclusive; . = not tested or not shown; [ ] = another dose, or the depositor's remark. This is a sample that favours compounds with a hit; in the whole collection about 12% have one here. The call rests on the fitted dose curve; in most records, active means well fitted curve in the direction sought with a large enough effect; inconclusive means small, poorly fitted or top-dose-only effect, or another doubt; inactive means no such curve, though single readings can be large; an effect the other way counts as inactive or inconclusive. Potency means the concentration at half of the fitted maximal effect.

SMILES | Sfp inh | HP1b binding inh | L3MBTL1 inh | G9a inh | JMJD2A Tudor | BAZ2B block
O=S(=O)(Nc1ccc(-c2ccc(N3CCCC3)nn2)cc1)c1ccc(Br)cc1 | . | 15%[57 µM] | . | -23%[59 µM] | -25% | 1%
COc1ccccc1C1CC(=O)Oc2cc(O)ccc21 (centres undefined) | 3% | 25% | 0% | 17% | ? | .
COc1ccc(C(NC(=O)CN2C(=O)NC3(CCc4ccccc43)C2=O)c2ccccc2)cc1 (centres undefined) | . | 52% | -4% | -13%[12.7 µM] | -11% | -27%
CC(=O)c1ccc(NC2=C(N3CCOCC3)C(=O)c3ccccc3C2=O)cc1 | -6% | 28µM* | ? | . | 40µM* | 28µM*
C=C[C@@]1(C)CC(=O)[C@@]2(O)[C@@]3(C)[C@@H](O)CCC(C)(C)[C@@H]3[C@H](O)[C@H](OC(C)=O)[C@@]2(C)O1 | -12% | . | . | . | . | .
COCCCn1c(CCC(=O)O)ccc1-c1cccs1 | ? | -8% | -7% | ? | -33% | ?
COc1ccnc(CSC(N)=Nc2ccccc2OC)c1 | 32µM* | 7% | -6% | 8.9µM* | 45µM* | ?
Cc1nnc(N/N=C/c2ccc(O)c([N+](=O)[O-])c2)[nH]c1=O | ? | 5% | -15% | 13%[59 µM] | 3.2µM* | -5%
COC(=O)[C@@H]1CC[C@H](C)[C@@H](c2ccc(C)cc2)N1C(=O)c1ccc(/C=N/O[C@@H](C)CN2CCCCc3nc(C)c(C)cc32)cc1 | 25µM* | . | -9% | 32µM* | . | 19%
COc1ccc(OC)c(S(=O)(=O)N2CCN(Cc3ccccc3)CC2)c1 | 8% | 28% | 6% | . | 1% | -9%
Cc1cccc(NC(=O)c2c(C)oc3ncnc(N4CCCCC4)c23)c1C | . | 36% | . | -4%[59 µM] | -19% | -2%[57.1 µM]
C/C(=N\NC(=O)c1ccc(CN2CCc3ccccc3C2)cc1)c1ccccc1O | 10% | 25% | . | 18% | ? | 2.8µM*
Cc1nc(SCC(=O)Nc2cc(C(N)=O)cc(C(N)=O)c2)c2c(C)c(C)sc2n1 | -16% | 50% | . | 45µM* | ? | ?
CCOC(=O)c1ccc2c(c1)n(CCCS(=O)(=O)[O-])c(/C=C/c1ccc(Cl)cc1)[n+]2CC | 16% | 19% | 6% | . | 3% | 0%
COc1cc(C(=O)NC(=S)Nc2ccc(Cc3ccncc3)cc2)cc(OC)c1OC | -7% | -1% | . | -34%[2.33 µM] | ? | -16%
CNCCCCc1cnc(C)c2[nH]c3ccccc3c12 | -10% | . | . | . | . | .
CCOC(=O)c1c(CSC(=N)N)n(-c2ccc(Br)cc2)c2cc(Br)c(OC(C)=O)cc12 | ? | 6% | -2% | 71µM* | -36% | ?
O=C(CCn1nc(-c2ccc(Cl)cc2)ccc1=O)NCCc1ccccc1 | . | -9% | . | 0%[59 µM] | -28% | -2%
CCN(CC)c1ccc(NS(=O)(=O)c2ccc(OC)cc2)cc1 | -16% | 25% | 0% | 16µM* | -3% | 40µM*
CN(CCCc1cnc[nH]1)C(=S)NCCCN(Cc1ccc(Cl)cc1)c1ccc(Br)cn1 | . | ? | . | . | 32µM* | .
Cc1nonc1NC(=O)CSc1nnc(-c2ccoc2C)n1CC(C)C | -21% | 45% | -6% | ? | -6% | -29%
Cc1ccc2[nH]c3c(c2c1)CN(C(=O)CN1CCN(C(=O)c2ccco2)CC1)CC3 | 7% | . | -9% | ? | . | -19%
CC(C)(C)[Si](C)(C)c1c2c(nc3ccc(OCc4ccccc4)cc13)-c1cccc(=O)n1C2 | 56µM* | . | . | . | . | .
CCCCc1nc(SCC(=O)Nc2nnc(CCCC)s2)n[nH]1 | 14% | 43% | 0%[11.4 µM] | ? | 3% | -28%
Cc1cccc(N2CCN(CCCNC(=O)c3nnc(Cc4c(F)cccc4Cl)o3)CC2C)c1 (centres undefined) | . | -13% | . | -33%[59 µM] | ? | ?
SMILES | Sfp inh | HP1b binding inh | L3MBTL1 inh | G9a inh | JMJD2A Tudor | BAZ2B block
CC(C)n1nnnc1C(c1ccc(F)cc1)N1CCN(C2CCCC2)CC1 (centres undefined) | -9% | 51% | 3% | 79µM* | -21%[11.4 µM] | ?
Cc1ccc(C(=O)N(Cc2ccc(N(C)C)cc2)CC2CCCO2)cc1 (centres undefined) | . | -23% | . | 13µM* | ? | 35µM*
CCN(Cc1ccccc1)C(=O)Cn1c(=O)n(-c2cccc(C)c2)c(=O)c2c1c1cc(OC)ccc1n2C | . | 40% | . | 4%[59 µM] | 12% | 5%
Cc1ccc2c(c1)c1c3n2CCN(C(=O)CN2CCN(C)CC2)C3CCC1 (centres undefined) | -10% | -13% | -10% | 45µM* | ? | ?
COc1ccc(/C=C2\SC(=S)N(CCC(=O)N(CCO)Cc3ccccc3)C2=O)cc1OC | 13% | -11% | . | -8% | -34% | -1%
Cc1c(C(=O)N(Cc2ccc(Cl)cc2)C2CCS(=O)(=O)C2)oc2ccccc12 (centres undefined) | 15% | -9% | . | -18% | -27% | -2%
NS(=O)(=O)c1ccc(N2N=C(c3ccccc3)CC2c2cccc(F)c2)cc1 (centres undefined) | 2% | 54% | 54% | 67%[59 µM] | 35% | 41%
S=c1[nH]nc(C2CCCCC2)n1/N=C/c1cccs1 | -1% | -21% | -9% | ? | 50µM* | -38%
CCOC(=O)N1CCN(c2cc(=O)n(-c3ccc(C)cc3)c(=O)[nH]2)CC1 | -10% | 3% | . | 50µM* | -4% | .
COc1ccc(OC)c(C(=O)c2c(N)c(-c3nc(-c4ccc(C)c(C)c4)cs3)c3ccccn23)c1 | . | 30% | . | -2%[59 µM] | -16% | -1%
N#Cc1cccc(-c2nc(NCc3cccs3)c3ccccc3n2)c1 | 5% | . | . | 24%[0.501 µM] | . | .
O=c1c2c(-c3ccc([N+](=O)[O-])cc3)csc2nc2n1CCCCC2 | -26% | ? | -28% | 35µM* | ? | ?
Cc1cc(=O)[nH]c(NCCO)n1 | 22% | -9% | 14% | 7% | -17% | -1%
CCOC(=O)COc1ccc2c3c(c(=O)oc2c1C)CCC3 | 3% | 41% | . | -2%[12.7 µM] | 0% | -1%
COc1ccc(C(CC(=O)N2CCCCC2)c2c(OC)cc(OC)c3c(-c4ccccc4)cc(=O)oc23)cc1 (centres undefined) | -11% | -17% | . | -2%[12.7 µM] | 50µM* | 45µM*
O=C(CN1C(=O)CSc2ccc(S(=O)(=O)N3CCCC3)cc21)NCc1ccc(Cl)cc1 | . | 13% | . | 4%[59 µM] | -17% | -15%
Cc1cccc(C)c1-n1c(C)cc(/C=N\Nc2ccc([N+](=O)[O-])cn2)c1C | -6% | -23% | . | ? | 28µM* | -13%
O=C(C1CCN(C2CCN(C/C=C/c3ccccc3)CC2)CC1)N1CCOCC1 | 17% | 28% | 4% | 2% | -17% | -15%
Cc1cc(C)nc(SCCC(=O)N(C)C)n1 | 50µM* | 39% | . | 8.9µM* | ? | -1%
